# Only some compounds are listed: those with a hit (about 2.6% of all), similar ones and a draw of the others.
# TLR9-MyD88 inh: TLR9-MyD88 interaction inhibition; 0.21% of 340,000 active; CHO BLA complementation TLR9-MyD88, CCF4 FRET ratio; AID 504734; inhibition, % at 4.98 µM; Q9NR96+Q99836;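 active = inhibition above the mean over all tested compounds plus 3 SD, cut at about 21% in these data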;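 note: 0% = DMSO only wells and 100% = clavulanate BLA inhibitor control wells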
# Target sequence (Q99836 whole entry, looked up): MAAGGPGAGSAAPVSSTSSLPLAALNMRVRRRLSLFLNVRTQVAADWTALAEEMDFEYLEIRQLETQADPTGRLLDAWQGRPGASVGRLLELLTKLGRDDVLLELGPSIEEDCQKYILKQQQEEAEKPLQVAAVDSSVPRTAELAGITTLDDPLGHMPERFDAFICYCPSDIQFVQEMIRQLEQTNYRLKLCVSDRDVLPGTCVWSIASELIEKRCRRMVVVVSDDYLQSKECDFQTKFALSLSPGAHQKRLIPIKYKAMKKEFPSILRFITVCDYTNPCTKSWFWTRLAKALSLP
# Target sequence (Q9NR96 whole entry, looked up): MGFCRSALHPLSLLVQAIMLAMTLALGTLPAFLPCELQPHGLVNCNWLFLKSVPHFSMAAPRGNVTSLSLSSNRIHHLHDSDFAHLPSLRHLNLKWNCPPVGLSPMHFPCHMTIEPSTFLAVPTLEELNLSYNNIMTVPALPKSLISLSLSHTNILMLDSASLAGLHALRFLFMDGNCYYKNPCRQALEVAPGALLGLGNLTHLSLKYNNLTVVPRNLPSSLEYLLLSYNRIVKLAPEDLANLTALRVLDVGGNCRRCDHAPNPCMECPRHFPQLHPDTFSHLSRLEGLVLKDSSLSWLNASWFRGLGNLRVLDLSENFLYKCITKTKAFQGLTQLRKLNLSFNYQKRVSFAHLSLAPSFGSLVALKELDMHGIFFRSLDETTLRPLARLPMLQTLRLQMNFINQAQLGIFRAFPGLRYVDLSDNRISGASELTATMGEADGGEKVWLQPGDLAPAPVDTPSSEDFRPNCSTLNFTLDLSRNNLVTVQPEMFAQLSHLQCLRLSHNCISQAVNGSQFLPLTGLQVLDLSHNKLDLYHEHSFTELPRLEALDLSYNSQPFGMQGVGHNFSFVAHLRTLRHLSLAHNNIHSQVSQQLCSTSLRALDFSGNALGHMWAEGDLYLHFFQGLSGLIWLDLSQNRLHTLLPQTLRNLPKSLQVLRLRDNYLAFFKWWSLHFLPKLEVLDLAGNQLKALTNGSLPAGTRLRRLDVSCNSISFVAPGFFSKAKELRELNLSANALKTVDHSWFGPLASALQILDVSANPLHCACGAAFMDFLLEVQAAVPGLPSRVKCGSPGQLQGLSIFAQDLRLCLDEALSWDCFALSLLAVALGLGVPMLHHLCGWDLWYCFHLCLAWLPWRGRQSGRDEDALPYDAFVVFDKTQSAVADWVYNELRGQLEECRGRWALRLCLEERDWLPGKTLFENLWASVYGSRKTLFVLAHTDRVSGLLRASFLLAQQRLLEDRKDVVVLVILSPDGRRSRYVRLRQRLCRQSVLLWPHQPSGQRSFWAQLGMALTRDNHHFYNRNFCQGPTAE
# PRMT1 FP inh: PRMT1 (human) inhibition, primary screen. Q99873. recombinant PRMT1, activity-based probe fluorescence polarization. inhibition, % at 2.79 µM. 1.3% of 370,000 active. AID 652257;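 active = inhibition above about 21% made by adding two undisclosed values, limit read from the data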
# ABHD5-PLIN5 inh: ABHD5-PLIN5 protein interaction inhibition | inhibition, % at 4 µM | Split G. princeps luciferase complementation, luminescence, 4 h | Q00G26+Q8WTS1 | 0.78% of 360,000 active;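 active = inhibition above the mean inhibition across every tested compound plus 3 SD, cut at about 22% in these data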;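 note: 0% = DMSO only wells and the 100% control is not disclosed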
# Exocytosis inh: lytic granule exocytosis inhibition; 0.66% of 360,000 active; inhibition, % at 10 µM; TALL-104 LAMP-1 surface exposure, flow cytometry; cells stimulated with thapsigargin and PMA; AID 651702;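 active = inhibition above about 55%, limit read from the data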
# TLR4-MyD88 BLA: inhibitors of human TLR4-MyD88 binding | O00206+Q99836 | HeLa CL3-4 TLR4/MyD88 BLA complementation, FRET ratio | inhibition, % at 8.4 µM | 0.18% of 200,000 active; in the data active = inhibition above about 25%;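 note: 0% = vehicle and 100% = reference inhibitor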
# NOD2-RIPK2 inh: NOD2-RIPK2 protein interaction inhibition; inhibition, % at 4.98 µM; 0.38% of 360,000 active; CHO BLA complementation NOD2-RIPK2, CCF4 ratio; AID 624267; in the data active = inhibition above about 21%;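 note: 0% = vehicle only and 100% = reference blocker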
# * hit, by the source's call; nt = no result given.
SMILES,TLR9-MyD88 inh,PRMT1 FP inh,ABHD5-PLIN5 inh,Exocytosis inh,TLR4-MyD88 BLA,NOD2-RIPK2 inh
COc1ccccc1-n1c(Cc2cccc3ccccc23)nnc1SCC(=O)O,nt,-6,nt,nt,nt,nt
Cc1ccc(-n2c(-c3ccccc3)c[nH]c2=S)cc1,-2,17,-12,-2,-23,3
COc1ccc(NC(=O)C2CCCNC2)cc1OCC(C)C (configuration not stated),3,3,0,20,4,-4
CCOC(=O)c1ccc2c(c1)N(C)C(=O)c1ccccc1S2,-2,nt,-8,0,nt,3
O=C(c1ccccc1)C(Sc1ncn[nH]1)c1ccccc1 (configuration not stated),11,23*,-6,8,1,6
COC1(OC)C=CC(=O)C=C1NC(=O)c1ccccc1OC(C)=O,-12,5,23*,-4,nt,5
CCOC(=O)[C@]12CCCC=C1N(Cc1ccc(Cl)cc1Cl)C(=O)[C@H](CC(=O)NCc1cccc(C(F)(F)F)c1)C2,nt,-1,2,3,nt,5
CN(C)CCCN1c2ccc([N+](=O)[O-])cc2CCc2cc([N+](=O)[O-])ccc21,-6,22*,15,28,nt,-8
O=C1C2C3C=CC(CO)(O3)C2C(=O)N1c1ccccc1-c1ccccc1 (configuration not stated),5,nt,45*,64*,2,81*
O=C(/C=C/c1cc[n+](CC(=O)c2ccc3cccc4c3c2CC4)cc1)c1ccc2cccc3c2c1CC3,-10,nt,23*,70*,nt,-9
CC(=O)Nc1ccc(NC2=Nc3ccccc3N3C2=Nc2c(c(C)nn2-c2ccccc2)C3c2ccccc2)cc1 (configuration not stated),6,1,-4,58*,-2,0
O=Cc1cc(N=Nc2ccccc2Cl)ccc1O,-9,2,4,62*,-3,-2
Cc1ccc(/C=C2\C(=O)ON=C2c2ccccc2)o1,nt,3,-4,1,19,-7
Fc1ccc(C[n+]2csc3ccccc32)cc1,-4,74*,54*,33,-8,-2
Cc1ccc(NNC(=O)c2ccno2)cc1C,-6,23*,-3,-8,nt,-7
c1cnc2c(SCc3ccc(-c4nnco4)cc3)cccc2c1,-1,2,-6,69*,5,3
CCN(CC)CCN(C(=O)c1ccc2ncsc2c1)c1nc2cc3c(cc2s1)OCO3,-12,53*,-3,-1,nt,4
CSc1nc(=S)c2[nH]c(=S)[nH]c2[nH]1,0,88*,-4,-5,nt,5
Cc1cc(=O)oc2c(O)c(O)ccc12,-1,12,5,-4,nt,6
CCN(CC)c1ccc(N=C2C(=O)Nc3ccccc32)cc1,-7,30*,-9,-46,nt,8
S=c1[nH]nc(COc2ccccc2)n1/N=C/C=C/c1ccccc1,-5,19,-6,-1,8,-10
NC(=O)c1c(N)[nH]c(C(=O)c2ccccc2)c1-c1ccc2ccccc2c1,nt,3,nt,nt,nt,nt
COC(=O)c1ccccc1S(=O)(=O)NC(=O)[C@H]1O[C@@H](n2ccc(=O)[nH]c2=O)[C@H](O)[C@@H]1O,nt,-1,nt,nt,nt,nt
O=C1S/C(=C\c2ccc(N3CCOCC3)o2)C(=O)N1Cc1c(F)cccc1Cl,8,5,17,88*,1,-4
O=C(O)c1ccc(N/N=C/C=C/c2ccc([N+](=O)[O-])o2)cc1,-5,5,6,-10,nt,13
SMILES,TLR9-MyD88 inh,PRMT1 FP inh,ABHD5-PLIN5 inh,Exocytosis inh,TLR4-MyD88 BLA,NOD2-RIPK2 inh
CNC(=O)c1c(C)[nH]c(=S)c(C#N)c1-c1ccco1,-4,34*,14,1,nt,-5
Cc1c(Cl)cccc1NC(=S)NCCc1ccc(F)cc1,7,1,-12,84*,nt,-7
Cc1cccc(CCNC(=O)CSc2nc3c([nH]2)c(=O)n(C)c(=O)n3C)c1,nt,1,nt,nt,nt,nt
Cn1c(-c2ccc([N+](=O)[O-])cc2)nc2ccccc21,-3,-4,-13,3,6,0
COc1ccc(C2O[C@@H](C)[C@@H]3C(=O)N4CCc5c([nH]c6ccccc56)[C@@H]4C[C@@H]3N2C)cc1 (some centres not stated),nt,-2,nt,nt,nt,nt
Cc1ccc(S(=O)(=O)/N=C2/C=C(Sc3ncn[nH]3)C(=O)c3ccccc32)cc1,4,nt,40*,108*,-6,-9
Cc1ccc(N2C(=O)c3ccccc3C2C(=O)c2cc(C)ccc2O)cc1 (configuration not stated),3,17,-1,-3,6,-8
Cc1ccccc1-n1c(SCC(=O)N2CCOCC2)nc(O)c(Cc2ccccc2)c1=O,-5,24*,5,2,nt,-11
COc1ccc(CN2C[C@@]3(O)CC[C@@H](O)[C@@H](OC)[C@@H]3[C@@](C)(O)[C@@H]2CC=C(C)C)cc1,nt,-1,nt,nt,nt,nt
N#CC1=C(S)N=C(N)C(c2nc(-c3ccccc3)cs2)C12CCCC2 (configuration not stated),4,33*,2,70*,-11,0
COCc1cc(N2CCNC[C@@H]2C)ccc1N1CCN(Cc2ccccc2)[C@@H](C)C1,nt,2,nt,nt,nt,nt
COc1ccc(/C=C2/SC(c3ccc(C)cc3)=NC2=O)cc1OC,-3,24*,-12,-1,10,2
O=C1CC(N2CCC(c3nc4ccccc4s3)CC2)C(=O)N1Cc1ccccc1 (configuration not stated),-5,24*,6,0,-10,7
COc1cccc(Cn2cc(COC(=O)N3CCCC3)nn2)c1,nt,-1,nt,nt,nt,nt
CCOc1ccc(N2C(=O)CC(NNc3nc4ccccc4s3)C2=O)cc1 (configuration not stated),6,3,11,6,nt,-9
CCCCOCCCNS(=O)(=O)c1ccccc1,-1,-1,4,-3,12,2
C#CCOCCOCCOCCNc1nc(N2CCN(C(=O)CCCCCCCCCCNC(=O)[C@H]([C@@H](C)CC)n3cc(CCCCCN)nn3)CC2)nc(N2CCN(C(=O)CCCCCCCCCCNC(=O)[C@H](CO)n3cc(CCCCCN)nn3)CC2)n1,15,nt,39*,0,nt,13
Cc1ccc(NC(=O)CS(=O)CC(=O)Nc2ccccc2-c2ccc(C)o2)cc1 (configuration not stated),0,51*,-13,7,nt,-1
COc1ccc(Nc2nnc(-c3ccc4c(c3)OCO4)o2)cc1,nt,24*,nt,nt,nt,nt
CCN(CC)CCCNC(=S)N1CCN(c2nc(-c3ccc(F)cc3)cs2)CC1,-9,0,3,69*,nt,6
O=C1OC(C(Cl)(Cl)Cl)Nc2ccccc21 (configuration not stated),nt,1,0,6,nt,-8
CCn1c2ccccc2c2cc(NC(=O)c3coc(=O)c(Br)c3)ccc21,nt,-7,-1,4,nt,-3
O=C1CSC(=S)N1N=C1CCCCCC1,7,23*,-15,3,-9,5

# Assay outcomes as filed in PubChem BioAssay.
